Screening results from PubChem BioAssay.
Shown are actives, neighbours in structure and some others; about 0.19% of the full set was active somewhere.
Bfl-1 Bim block – disrupts Bim binding to human Bfl-1; inhibition, % at 10 µM; Q16548; 190,000 compounds, 0.12% hits; Bead-based flow cytometry, Bim-Bfl-1 binding inhibition
Bcl-W Bim block – inhibitors of Bim-Bcl-W interaction, human; Q92843; bead-based flow cytometry, Bim peptide-Bcl-W binding; inhibition, % at 10 µM; 190,000 compounds, 0.02% hits; AID 952;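 further: higher means less fluorescent Bim peptide bound to Bcl-W beads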
Bim-Bcl-B – disrupts Bim peptide binding to human Bcl-B; Q9HD36; bead-based flow cytometry; inhibition, % at 10 µM; 190,000 compounds, 0.073% hits; AID 951
Bcl-2 Bim block – disrupts Bim peptide binding to human Bcl-2. 190,000 compounds, 0.06% hits. inhibition, % at 10 µM. AID 950. P10415. Bead-based flow cytometry, Bim peptide-Bcl-2 binding; in the data active means inhibition above about 40%
Target sequence (P10415 whole entry, looked up): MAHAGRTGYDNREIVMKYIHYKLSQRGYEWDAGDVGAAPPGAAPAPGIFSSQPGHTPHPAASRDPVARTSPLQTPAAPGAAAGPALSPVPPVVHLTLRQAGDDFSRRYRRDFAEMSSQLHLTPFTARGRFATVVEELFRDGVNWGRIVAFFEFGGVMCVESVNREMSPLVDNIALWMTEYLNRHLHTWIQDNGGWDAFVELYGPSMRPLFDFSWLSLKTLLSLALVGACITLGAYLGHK
Bim-Bcl-XL – inhibitors of Bim-Bcl-XL interaction, human. Q07817. Bim peptide-Bcl-XL binding, bead flow cytometry, fluorescence. inhibition, % at 10 µM. 190,000 compounds, 0.04% hits. AID 1007
Bim-BclXL dose – dose-response confirmed modulator of Bim binding to human Bcl-XL. inhibition of binding at 100 µM. bead-based flow cytometry. shares compounds with Bfl-1 Bim block. 40 tested, under 10 active; call rule not given here
Large screens that a line does not name were inactive (follow-up assays come after a bar, where shown). Unless noted, no stated cut-off is given here; in the data, active means inhibition above about 40%.

O=C1c2ccccc2C(=O)N1CN(C(=O)COc1ccc(Cl)cc1Cl)c1cccc(F)c1	none | Bim-BclXL dose inactive
CCOC(=O)C1(C/C(C)=N/NC(N)=O)CC(C)(C)OC1=O (configuration not stated)	none
N#CC1(NC(=O)CN2CCc3ccccc3C2)CCCC1	none
Cc1c(N=C2C=CC(=O)c3ccccc32)c(=O)n(-c2ccccc2)n1C	Bfl-1 Bim block 53.0
Cc1cc2nn(-c3cccc4ccccc34)nc2cc1N	Bfl-1 Bim block 48 | Bim-BclXL dose inactive
COc1cccc(N2CCN(C(=O)CCNS(=O)(=O)c3ccc4c(c3)c(=O)n(C)c(=O)n4C)CC2)c1	none
CN1CCN(C2=C(Cl)C(=O)N(C3CCCCC3)C2=O)CC1	none
Cc1ccc(Nc2nc(-c3ccc(S(=O)(=O)N4CCOCC4)cc3)cs2)cc1Cl	none
COc1ccccc1-n1c(-c2ccccc2)c[nH]c1=S	none | Bim-BclXL dose inactive
CCN(C(C)=O)c1ccc(Oc2nc(OC)cc(OC)n2)cc1	none
COc1ccc(NC(=O)/C(Cl)=C(/Cl)S(=O)Cc2ccc(Cl)cc2)cn1 (configuration not stated)	Bfl-1 Bim block 40.0
CCOC(=O)c1c(-c2ccc(F)cc2)csc1/N=C/N(C)C	none
O=C(Nc1nnc(SCc2ccccn2)s1)C1CC(=O)N(c2ccccc2)C1 (configuration not stated)	Bim-Bcl-XL 40.0
S=c1[nH]cc(-c2ccccc2)n1-c1ccccc1Cl	none
CC(=O)N1CCC(=NNc2ncc(C(F)(F)F)cc2Cl)CC1	none
O=C1c2ccccc2-c2onc3ccc(N4CCCC4)c1c23	Bfl-1 Bim block 42, Bcl-W Bim block 63, Bcl-2 Bim block 46, Bim-Bcl-XL 63
NC(=O)c1sc2nc3c(c(-c4ccco4)c2c1N)CCC3	none
CC(=O)OCCNc1cc(SCc2ccco2)c2nonc2c1[N+](=O)[O-]	none
O=C(NCCCO)C(=O)NCc1ccncc1	none
O=C1CN(C(=S)NC(=O)c2ccc(-c3ccccc3)cc2)CCN1	none
COc1ccc(C(=O)CSc2nnc(CNC(=O)c3ccco3)n2C)cc1	none
O=C(/C=C/c1ccccc1Cl)c1ccccc(=O)c1O	Bfl-1 Bim block 54, Bcl-2 Bim block 42
CC(=O)OCCCNc1cc(Sc2nc3ccccc3s2)c2nonc2c1[N+](=O)[O-]	Bfl-1 Bim block 48 | Bim-BclXL dose inactive
COC(=O)/C(=C/c1c[nH]c2ccccc12)NC(C)=O	none
O=C(O)CC/C(=C\c1ccccc1[N+](=O)[O-])c1nc2ccccc2s1	none
Cc1ccc2c(c1C)OC(=O)CC2(C)C	none
C/C(=N\NC(=O)COc1ccc(C(C)(C)C)cc1)c1ccc2c(c1)OCCO2	Bcl-W Bim block 48, Bim-Bcl-B 88, Bcl-2 Bim block 85
Cc1ccc(-c2cc(C(=O)Nc3nccs3)c3ccccc3n2)o1	none | Bim-BclXL dose inactive
COc1cc(N=C2SSNC2Cl)c(OC)cc1Cl (configuration not stated)	none (no result: Bfl-1 Bim block, Bcl-W Bim block, Bim-Bcl-B, Bcl-2 Bim block, Bim-Bcl-XL) | Bim-BclXL dose inactive
CCOc1ccccc1CNc1ccc(O)cc1	Bfl-1 Bim block 44 | Bim-BclXL dose inactive
O=C(OCc1cnc(Cl)s1)c1ccccc1Cl	none
CNC(CC(=O)c1ccc([N+](=O)[O-])cc1)C(Cl)(Cl)Cl (configuration not stated)	Bfl-1 Bim block 55 | Bim-BclXL dose inactive
COc1cc(CNc2ccc3[nH]c(=O)[nH]c3c2)cc(Br)c1OCC(=O)NC(C)(C)C	none | Bim-BclXL dose inactive
CCNc1ccc2noc3c2c1C(=O)c1ccccc1-3	none
O=C(Nc1nnc(COc2ccc(Cl)cc2)s1)c1ccco1	none | Bim-BclXL dose inactive
CCOc1ccc2noc3c2c1C(=O)c1ccccc1-3	none
CNC(=O)CC1C(=O)N(Cc2ccccc2)C(=S)N1NC(=O)c1cccc(F)c1 (configuration not stated)	Bfl-1 Bim block 40.0, Bim-Bcl-XL 40.0
Cc1cccc(NC(=O)NNC(=O)c2sccc2-n2cccc2)c1	none
Nc1ccc(N2CCN(c3ccc(F)cc3)CC2)cc1	none
